Results as given in PubChem BioAssay AID588347 (National Center for Advancing Translational Sciences (NCATS), 2011).
The other results are listed elsewhere or left out. Results filed as inconclusive are left out. Calls of active or inactive are those of the source. Calls come from the whole dose curve; as a rule, active = well fitted inhibition curve with a large enough effect; inconclusive = small, poorly fitted or top-dose-only effect, or another doubt; inactive = no such curve, though single readings can be large or run the other way.

What follows are compounds tested against Histone acetyltransferase KAT2A (Homo sapiens) (UniProt Q92830) (assay: qHTS Assay for Inhibitors of GCN5L2: Hit confirmation). Conditions: GCN5L2 HAT, ThioGlo1 CoA fluorescence, 20 min.
Sequence of Histone acetyltransferase KAT2A (Homo sapiens) (Q92830 whole entry, looked up): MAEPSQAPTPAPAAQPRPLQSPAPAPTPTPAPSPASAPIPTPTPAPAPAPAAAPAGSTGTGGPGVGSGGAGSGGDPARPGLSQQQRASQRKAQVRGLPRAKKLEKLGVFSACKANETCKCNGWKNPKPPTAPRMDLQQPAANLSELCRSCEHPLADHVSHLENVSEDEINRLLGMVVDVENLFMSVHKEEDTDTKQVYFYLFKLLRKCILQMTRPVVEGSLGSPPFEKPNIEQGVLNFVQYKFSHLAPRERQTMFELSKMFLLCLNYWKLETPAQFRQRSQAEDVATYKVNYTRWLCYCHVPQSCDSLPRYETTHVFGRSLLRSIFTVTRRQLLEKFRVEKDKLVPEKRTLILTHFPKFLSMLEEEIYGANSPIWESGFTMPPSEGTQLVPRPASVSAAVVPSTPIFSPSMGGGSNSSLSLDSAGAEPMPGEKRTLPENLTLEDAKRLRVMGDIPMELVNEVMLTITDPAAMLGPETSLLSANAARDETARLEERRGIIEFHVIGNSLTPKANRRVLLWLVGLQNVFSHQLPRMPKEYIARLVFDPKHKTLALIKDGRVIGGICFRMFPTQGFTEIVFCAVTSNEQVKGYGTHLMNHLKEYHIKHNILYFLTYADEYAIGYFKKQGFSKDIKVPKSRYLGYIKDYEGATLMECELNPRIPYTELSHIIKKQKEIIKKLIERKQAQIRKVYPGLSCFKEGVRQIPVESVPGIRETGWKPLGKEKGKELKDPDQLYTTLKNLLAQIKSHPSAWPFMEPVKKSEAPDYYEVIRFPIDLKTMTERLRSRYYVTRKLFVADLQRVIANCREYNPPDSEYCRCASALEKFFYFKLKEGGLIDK
Description: Histone acetyltransferase (HAT) enzymes transfer a […] group from acetyl-coenzyme A to the epsilon-amino group of conserved lysine residues of N-terminal histone tails. Acetylation results in charge neutralization of this positively charged amino acid, decreasing interactions with the […] backbone and making the DNA more accessible for transcription. HATs have been recognized as an emerging drug target for treatment of cancer, diabetes, asthma, chronic obstructive pulmonary disease, cardiac disease, and viral infection. Protein identified with HAT activity include the […] like 2 (GCN5L2, a.ka. Histone acetyltransferase KAT2A) which acetylates histone H3 at Lys9, 14, 18, 13, and to lesser extent histones H4 and H2B. This activates transcription of the gene by modulating chromatin structure and installing the acetyllysine recognition mark for bromodomain-containing coactivator proteins. A quantitative high throughput screen was developed to identify small molecule inhibitors. The assay is based on the principle that it measures formation of reduced CoA with the pro-fluorescent maleimide derivative ThioGlo1 that becomes fluorescent upon reaction with the free thiol of CoA. A large number of artifacts are expected in this primary screen, compounded by the assay format (fluorescent artifacts) and by the high top concentration tested for each substance. […] Yasgar, et al. Compound Management for Quantitative High-Throughput Screening. […] Inglese, et al. Quantitative high-throughput screening: a titration-based approach that efficiently identifies biological activities in large chemical libraries. […]
To each well of a 1,536w plate, 3ul of GCN5L2 (final concentration 20nM, in 50mM HEPES, 0.1mM EDTA (pH 7.5), 0.01% Tween-20 buffer) are added using a Kalypsys dispenser. […] Plates are read immediately on the ViewLux (PerkinElmer) (Ex340nm/Em540nm) for a 0 min read, incubated for 20 min at room temperature, and read again on the ViewLux with the same settings. The initial read was carried out to identify compounds that are potentially fluorescent.

Potency, active:
FC(F)(F)C1CCCN(c2nsc3ccccc23)C1 (stereo not drawn) 2.89 µM, CC1=C/C(=N\OS(=O)(=O)c2ccccc2)C=CC1=O 10.2 µM, O=c1[nH]c2ccccc2n2c(-c3ccccc3)nnc12 6.46 µM
